Experimental data reported in PubChem BioAssay.
Where “and” joins values, the source holds several entries; their conditions need not be identical. Identical values can stand only once. Results filed as inconclusive are left out. Calls of active or inactive are those of the source.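 How the source made its calls, unless noted: active means normalized viability below 100% at a tested concentration; inactive means the rest.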

What was measured:
[1] = viability loss in pontine glioma line – cell-based, SU-DIPG-XXV, MIPE5.0, CellTiter-Glo, qHTS, dose response (AID 1347065; cut-off not given, nearly all actives have AC50 up to about 26 µM;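 further: cells exposed to compound for 48 hours before ATP readout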); conditions: CellTiter-Glo ATP luminescence
[2] = SU-DIPG-VI glioma cell viability, MIPE4.0 library, CellTiter-Glo luminescence, qHTS (AID 1347066; cut-off not given, nearly all actives have AC50 up to about 30 µM;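 further: cells exposed to compound for 48 hours before readout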); conditions: CellTiter-Glo ATP luminescence
[3] = JHH-DIPG-1 glioma cell viability, MIPE5.0 library, CellTiter-Glo luminescence, qHTS (AID 1347067; cut-off not given, nearly all actives have AC50 up to about 26 µM;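 further: cells exposed to compound for 48 hours before readout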); conditions: JHH-DIPG-1 glioma viability, CellTiter-Glo ATP luminescence
[4] = SU-DIPG-XXV glioma cell viability, MIPE5.0 library, qHTS (AID 1347068; cut-off not given, nearly all actives have IC50 up to about 30 µM;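 further: cells exposed to compound for 48 hours before viability readout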)
[5] = sensitizers of A549 cells to miR-34 induction, primary screen, imaging, A549 dox-inducible miR-34, nuclei and caspase counts (AID 1347080;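 active means compounds whose cell count with miR-34 switched on is under 0.7 times the count with it off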); conditions: A549 miR-34 inducible, Hoechst nuclei count, 48 h
[6] = modifiers of HSF1 nuclear foci, imaging, Selleck Cancer Library (AID 1347162; in the data active means plate-normalised HSF1 focus index below about 0.46); conditions: human cells, at 10 µM; SSMD: measured here: HSF1 foci SSMD mean; cell count: measured here: cell number; plate-normalised HSF1 focus index: stronger effect = lower value
[7] = survival rescue of mitochondrial mutant cells in low glucose, primary screen, MELAS cybrids, Rieske KO mouse fibroblasts, CellTiter-Glo (AID 1508586;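 active means mean z-score across replicates of 1.96 or higher in either the MELAS or the Rieske mutant cell line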;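 further: z relative to plate mean and SD of compound and empty wells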)
[8] = ovarian cancer cell viability with rucaparib, profiling panel, oncology-focused library, rucaparib conditional (AID 1508598); conditions: patient-derived ovarian cancer cells, CellTiter-Glo viability, 144 h, stronger effect = lower value
[9] = molecular target: NAD(+) hydrolase SARM1 (Homo sapiens) (UniProt Q6SZW1); experiment: SARM1 TIR NADase inhibitors, cell lysate, NAD-Glo luminescence (AID 1508614;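 active means compound whose remaining NAD level is above about 45 nM, limit read from the data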); conditions: SAM-TIR HEK293T lysate NADase, at 1 µM, stronger effect = higher value
[10] = molecular target: Mitogen-activated protein kinase 7 (Homo sapiens) (UniProt Q13164); experiment: ERK5 transactivation activators in reporter cells, primary screen, cell-based, HTS (AID 1508626;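 active means luciferase signal above three times the same-plate solvent-only control wells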;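 further: luciferase driven by Gal4-ERK5 fusion binding five Gal4 sites before minimal TATA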); conditions: HeLa Gal4-ERK5 transactivation, 18 h, at 5 µM, stronger effect = higher value
[11] = LFS_MB_P medulloblastoma growth inhibition, cell-based, chromothripsis tumors, cisplatin or BGB combos (AID 1671449; in the data active means inhibition above about 80%;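 further: cells exposed for 96 hours; 0% = vehicle DMSO and 100% = killing by high DMSO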); conditions: LFS_MB_P medulloblastoma cells
[12] = HDN33 neuroblastoma growth inhibition, cell-based, chromothripsis tumors, cisplatin or BGB combos (AID 1671450; in the data active means inhibition above about 80%;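 further: cells exposed to compound for four days; 0% = vehicle DMSO and 100% = cell killing by high DMSO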); conditions: HDN33 neuroblastoma cells, stronger effect = higher value
[13] = ICB984 medulloblastoma cell growth inhibition, synergistic combos for chromothripsis tumors, cisplatin or BGB combos (AID 1671451; call rule not given here;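 further: cells exposed for 96 hours before readout; 0% = vehicle DMSO and 100% = killing by high DMSO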); conditions: ICB984 medulloblastoma cells, drug combinations, stronger effect = higher value
[14] = LFS_MB_1R medulloblastoma cell growth inhibition, synergistic combos for chromothripsis tumors, cisplatin or BGB combos (AID 1671452; in the data active means inhibition above about 80%;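 further: cells exposed for 96 hours before readout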); conditions: LFS_MB_1R medulloblastoma cells, stronger effect = higher value
[15] = HTB85 osteosarcoma cell growth inhibition, synergistic combos for chromothripsis tumors, BGB or cisplatin IC20 combos (AID 1671453; in the data active means inhibition above about 80%;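 further: cells exposed for 96 hours before readout; 0% = vehicle DMSO and 100% = high DMSO killing control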); conditions: HTB85 osteosarcoma cells, drug combinations, stronger effect = higher value
[16] = CRL2098 osteosarcoma cell growth inhibition, synergistic combos for chromothripsis tumors, BGB or cisplatin IC20 combos (AID 1671454; in the data active means inhibition above about 80%;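 further: cells exposed for 96 h before readout; 0% = vehicle DMSO and 100% = killing by high DMSO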); conditions: CRL2098 osteosarcoma cells, drug combinations, stronger effect = higher value
[17] = HD-MB03 medulloblastoma cell growth inhibition, synergistic combos for chromothripsis tumors, BGB or cisplatin IC20 combos (AID 1671455; in the data active means inhibition above about 83%;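 further: 0% = vehicle DMSO and 100% = high DMSO as cytotoxic control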); conditions: HD-MB03 medulloblastoma cells, stronger effect = higher value
[18] = stronger effect = lower value, cell number ratio, induced over uninduced
[19] = measured here: relative caspase fold change +Dox/-Dox
[20] = measured here: total cells with miR-34 induction, stronger effect = lower value
[21] = measured here: total cells without miR-34 induction
[22] = MELAS cybrid survival, CellTiter-Glo 48 h, stronger effect = higher value
[23] = Rieske KO mouse fibroblast survival, CellTiter-Glo 72 h
[24] = measured here: combination with BGB IC40, at 0.05 µM

NAD(+) hydrolase SARM1 (Homo sapiens), sequence (Q6SZW1 whole entry, looked up, the tested form may be a part): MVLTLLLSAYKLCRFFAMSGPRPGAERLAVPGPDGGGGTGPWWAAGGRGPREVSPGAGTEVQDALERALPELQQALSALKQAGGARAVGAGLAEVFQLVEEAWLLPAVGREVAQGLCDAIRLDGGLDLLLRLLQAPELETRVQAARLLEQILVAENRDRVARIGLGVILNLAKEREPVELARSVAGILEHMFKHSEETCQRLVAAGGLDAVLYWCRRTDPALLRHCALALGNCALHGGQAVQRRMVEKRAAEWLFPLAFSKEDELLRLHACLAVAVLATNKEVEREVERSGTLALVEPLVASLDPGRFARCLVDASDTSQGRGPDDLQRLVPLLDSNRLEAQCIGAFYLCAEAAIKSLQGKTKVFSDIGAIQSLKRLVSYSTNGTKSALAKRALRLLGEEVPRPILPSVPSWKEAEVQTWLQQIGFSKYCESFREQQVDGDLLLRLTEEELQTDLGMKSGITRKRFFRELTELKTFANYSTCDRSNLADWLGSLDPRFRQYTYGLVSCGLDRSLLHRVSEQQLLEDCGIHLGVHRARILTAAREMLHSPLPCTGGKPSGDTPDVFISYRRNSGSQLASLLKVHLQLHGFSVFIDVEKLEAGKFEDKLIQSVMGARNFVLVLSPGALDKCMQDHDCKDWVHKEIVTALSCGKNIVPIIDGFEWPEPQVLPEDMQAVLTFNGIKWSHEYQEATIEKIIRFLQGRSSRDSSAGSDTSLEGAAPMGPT
Mitogen-activated protein kinase 7 (Homo sapiens), sequence (Q13164 whole entry, looked up, the tested form may be a part): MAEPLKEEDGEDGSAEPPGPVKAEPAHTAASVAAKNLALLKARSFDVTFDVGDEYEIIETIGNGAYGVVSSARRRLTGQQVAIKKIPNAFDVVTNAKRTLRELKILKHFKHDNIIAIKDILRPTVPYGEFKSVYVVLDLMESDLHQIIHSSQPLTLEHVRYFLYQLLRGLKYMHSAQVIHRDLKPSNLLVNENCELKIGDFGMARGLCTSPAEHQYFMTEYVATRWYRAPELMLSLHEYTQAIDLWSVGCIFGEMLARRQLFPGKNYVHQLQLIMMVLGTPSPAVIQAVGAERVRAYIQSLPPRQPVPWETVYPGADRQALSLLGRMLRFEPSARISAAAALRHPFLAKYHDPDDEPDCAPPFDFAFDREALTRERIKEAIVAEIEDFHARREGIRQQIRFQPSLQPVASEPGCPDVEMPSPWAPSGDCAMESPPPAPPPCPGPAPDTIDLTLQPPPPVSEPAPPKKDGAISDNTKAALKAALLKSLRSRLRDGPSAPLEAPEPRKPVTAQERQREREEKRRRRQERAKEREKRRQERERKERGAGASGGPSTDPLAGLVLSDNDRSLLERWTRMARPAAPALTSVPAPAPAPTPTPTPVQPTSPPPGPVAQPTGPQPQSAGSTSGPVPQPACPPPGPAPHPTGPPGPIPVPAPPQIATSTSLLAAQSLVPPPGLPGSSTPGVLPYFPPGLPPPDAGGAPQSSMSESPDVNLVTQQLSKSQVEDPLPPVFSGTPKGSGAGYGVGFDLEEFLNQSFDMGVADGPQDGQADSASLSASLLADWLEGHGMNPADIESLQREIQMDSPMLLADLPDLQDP

## COc1cc2c(Nc3ccc(Br)cc3F)ncnc2cc1OCC1CCN(C)CC1
[1]
  AC50: 14.8 µM (active)
[2]
  AC50: 20.9 µM (active)
[3]
  AC50: 20.9 µM (active)
[4]
  IC50: 26.3 µM (active)
[5]; [18]
  fold change: 0.896 (inactive)
[5]; [19]
  fold change: 1.03
[5]; [20]
  cell count: 1750
[5]; [21]
  cell count: 1950
[6]
  SSMD: -3.85
  cell count: 4710
  plate-normalised HSF1 focus index: 0.799 (inactive)
[7]; [22]
  z-score: -0.0745 (inactive)
[7]; [23]
  z-score: -0.742
[8]; at 0.000305 µM, OCI-C5x cells, with rucaparib 10 µM, 100% = cells with rucaparib alone
  viability: 108% (inactive)
[8]; at 0.000305 µM, OCI-C5x cells, without rucaparib
  viability: 109% (inactive)
[8]; at 0.000305 µM, OCI-P5x cells, with rucaparib 20 µM, 100% = cells with rucaparib alone
  viability: 82.1% (active)
[8]; at 0.000305 µM, OCI-P5x cells, without rucaparib
  viability: 95.9% (active)
[8]; at 0.00122 µM, OCI-C5x cells, with rucaparib 10 µM, 100% = cells with rucaparib alone
  viability: 103% (inactive)
[8]; at 0.00122 µM, OCI-C5x cells, without rucaparib
  viability: 106% (inactive)
[8]; at 0.00122 µM, OCI-P5x cells, with rucaparib 20 µM, 100% = cells with rucaparib alone
  viability: 92.5% (active)
[8]; at 0.00122 µM, OCI-P5x cells, without rucaparib
  viability: 100% (inactive)
[8]; at 0.00488 µM, OCI-C5x cells, with rucaparib 10 µM, 100% = cells with rucaparib alone
  viability: 122% (inactive)
[8]; at 0.00488 µM, OCI-C5x cells, without rucaparib
  viability: 111% (inactive)
[8]; at 0.00488 µM, OCI-P5x cells, with rucaparib 20 µM, 100% = cells with rucaparib alone
  viability: 87.8% (active)
[8]; at 0.00488 µM, OCI-P5x cells, without rucaparib
  viability: 104% (inactive)
[8]; at 0.0195 µM, OCI-C5x cells, with rucaparib 10 µM, 100% = cells with rucaparib alone
  viability: 110% (inactive)
[8]; at 0.0195 µM, OCI-C5x cells, without rucaparib
  viability: 118% (inactive)
[8]; at 0.0195 µM, OCI-P5x cells, with rucaparib 20 µM, 100% = cells with rucaparib alone
  viability: 90.3% (active)
[8]; at 0.0195 µM, OCI-P5x cells, without rucaparib
  viability: 112% (inactive)
[8]; at 0.0781 µM, OCI-C5x cells, with rucaparib 10 µM, 100% = cells with rucaparib alone
  viability: 111% (inactive)
[8]; at 0.0781 µM, OCI-C5x cells, without rucaparib
  viability: 118% (inactive)
[8]; at 0.0781 µM, OCI-P5x cells, with rucaparib 20 µM, 100% = cells with rucaparib alone
  viability: 88% (active)
[8]; at 0.0781 µM, OCI-P5x cells, without rucaparib
  viability: 101% (inactive)
[8]; at 0.313 µM, OCI-C5x cells, with rucaparib 10 µM, 100% = cells with rucaparib alone
  viability: 112% (inactive)
[8]; at 0.313 µM, OCI-C5x cells, without rucaparib
  viability: 113% (inactive)
[8]; at 0.313 µM, OCI-P5x cells, with rucaparib 20 µM, 100% = cells with rucaparib alone
  viability: 83.3% (active)
[8]; at 0.313 µM, OCI-P5x cells, without rucaparib
  viability: 103% (inactive)
[8]; at 1.25 µM, OCI-C5x cells, with rucaparib 10 µM, 100% = cells with rucaparib alone
  viability: 111% (inactive)
[8]; at 1.25 µM, OCI-C5x cells, without rucaparib
  viability: 116% (inactive)
[8]; at 1.25 µM, OCI-P5x cells, with rucaparib 20 µM, 100% = cells with rucaparib alone
  viability: 78.7% (active)
[8]; at 1.25 µM, OCI-P5x cells, without rucaparib
  viability: 102% (inactive)
[8]; at 5 µM, OCI-C5x cells, with rucaparib 10 µM, 100% = cells with rucaparib alone
  viability: 55.4% (active)
[8]; at 5 µM, OCI-C5x cells, without rucaparib
  viability: 51.8% (active)
[8]; at 5 µM, OCI-P5x cells, with rucaparib 20 µM, 100% = cells with rucaparib alone
  viability: 43.9% (active)
[8]; at 5 µM, OCI-P5x cells, without rucaparib
  viability: 78.9% (active)

## CN(C)c1ccc(C(=C2C=CC(=[N+](C)C)C=C2)c2ccc(N(C)C)cc2)cc1
[1]
  AC50: 0.833 µM (active)
[2]
  AC50: 0.372 µM (active)
[3]
  AC50: 1.86 µM (active)
[4]
  IC50: 2.63 µM (active)
[5]; [18]
  fold change: 0.999 (inactive) and 0.737 (inactive)
[5]; [19]
  fold change: 0.9 and 1.26
[5]; [20]
  cell count: 1530 and 788
[5]; [21]
  cell count: 1530 and 1070
[7]; [22]
  z-score: 3.09 (active)
[7]; [23]
  z-score: -2.82
[9]
  remaining NAD: 10 nM (inactive)
[10]
  luciferase signal: 104 AU (inactive)
[11]; at 0.5 µM, stronger effect = higher value
  inhibition: -1.03% (inactive)
[11]; measured here: combination with BGB IC20, at 0.005 µM
  inhibition: -15.3%
[11]; measured here: combination with BGB IC40, at 0.005 µM
  inhibition: -20.2%
[11]; [24]
  inhibition: -19.9%
[11]; measured here: combination with cisplatin, at 0.5 µM, stronger effect = higher value
  inhibition: -17.8%
[11]; measured here: combination with cisplatin, at 5 µM, stronger effect = higher value
  inhibition: 112%
[12]; BGB combo, at 5 µM
  inhibition: 99.3%
[12]; at 0.5 µM
  inhibition: 99.6% (active)
[12]; cisplatin combo, at 5 µM
  inhibition: 99.6%
[12]; measured here: with BGB IC20 combination, at 0.5 µM
  inhibition: 99.7%
[12]; measured here: with cisplatin IC20 combination, at 0.5 µM
  inhibition: 99.6%
[12]; single agent, at 5 µM
  inhibition: 99.7%
[13]; BGB IC20 combo, at 0.005 µM
  inhibition: 79.3%
[13]; BGB IC40 combo, at 0.005 µM
  inhibition: 87.3%
[13]; BGB IC40 combo, at 0.05 µM
  inhibition: 98.5%
[13]; at 0.5 µM
  inhibition: -35.3% (inactive)
[13]; cisplatin combo, at 0.05 µM
  inhibition: 98.5%
[13]; cisplatin combo, at 0.5 µM
  inhibition: -53%
[13]; cisplatin combo, at 5 µM
  inhibition: -16%
[13]; measured here: 5 uM single agent, at 5 µM
  inhibition: 6.83%
[14]; at 0.5 µM
  inhibition: 80.9% (active)
[14]; [24]
  inhibition: -11%
[14]; measured here: combination with cisplatin, at 0.5 µM
  inhibition: 82.3%
[14]; measured here: combination with cisplatin, at 5 µM
  inhibition: 104%
[15]; at 0.5 µM
  inhibition: 88.8% (active)
[15]; measured here: with BGB IC20, at 0.5 µM
  inhibition: 84.9%
[15]; measured here: with BGB IC20, at 5 µM
  inhibition: 94%
[15]; measured here: with cisplatin IC20, at 0.5 µM
  inhibition: 92.7%
[15]; measured here: with cisplatin IC20, at 5 µM
  inhibition: 97.1%
[15]; single agent, at 5 µM
  inhibition: 96.8%
[16]; at 0.5 µM
  inhibition: 75.8% (inactive)
[16]; measured here: combination with BGB at IC20, at 0.5 µM
  inhibition: 79.9%
[16]; measured here: combination with cisplatin at IC20, at 0.5 µM
  inhibition: 70.6%
[17]; at 0.5 µM
  inhibition: 59.5% (inactive)
[17]; measured here: combo with BGB at IC20, at 0.5 µM
  inhibition: 60.7%
[17]; measured here: combo with cisplatin at IC20, at 0.5 µM
  inhibition: 47%
